Data from PubChem BioAssay (EPA / NIEHS).
Activity calls are given as the source filed them. How the source made its calls: active means hit-call score of the fitted dose curve at least 0.9, where 1 is the maximum; inactive means score below 0.9.

Read-out: Early growth response protein 1 (EGR1) transcription factor, EGR1 (gene 1958)
Assay: LTEA_HepaRG_EGR1: Life Technologies and Expression Analysis (LTEA) Assay for Early growth response protein 1 (EGR1) transcription factor using HepaRG (AID 2283490)
Conditions: mRNA level, 48 h; actives raise or lower the signal
Description: LTEA_HepaRG is a cell based, multiplexed-readout assay that uses HepaRG, a human liver cell line, with measurements taken at 48 hours after chemical dosing on a 96-well plate.LTEA_HepaRG_EGR1 is one of 102 assay component(s) measured in the LTEA HepaRG cell culture assay. It is a marker of Cell proliferation, survival, death.Data from the assay component LTEA_HepaRG_EGR1 was analyzed into 1 endpoint. This assay endpoint, LTEA_HepaRG_EGR1, was analyzed with bidirectional fitting relative to DMSO as the negative control and baseline of activity. Using a type of inducible reporter, measures of mRNA induction for gain or loss-of-signal activity can be used to understand regulation of transcription factor activity. To generalize the intended target to other relatable targets, this assay endpoint is annotated to the dna binding intended target family, where the subfamily is zinc finger.
A total of 1060 chemcials from the ToxCast library were tested in eight-point concentration-response experiments. Cell culture and cytotoxicity assays were conducted at Thermo Fisher Scientific's Custom Services facility (Madison, WI). A single lot of human HepaRG cells (Thermo Fisher Scientific, Frederick, MD) was used for the cell culture experiments. 96-well format collagen type I coated plates of human HepaRG cells were prepared using established methods. Briefly, cryopreserved HepaRG cells were thawed, plated at a density of approximately 100,000 cells/well in HepaRG Thaw, Plate, and General Purpose media (HPRG770, Thermo Fisher Scientific), and incubated for 48 hours. 0.5% DMSO was selected as vehicle control to balance the requisite need of DMSO in HepaRG cultures to maintain differentiation (for example, baseline metabolism, proportions of hepatocytes vs. cholangiocytes), while enabling further hepatic receptor pathway activation (for example, PXR and CAR) in response to chemical exposure. 48 hours after plating, the culture medium was replaced with HepaRG Serum-Free Incudtion Media. Cells were exposed to each test chemical in duplicate and maintained in CO2 incubators for another 48 hours. Chemical plates were thawed to room temperature and 200x concentrations of treatment groups were prepared. 8-point conentration-reponse curves were made with the highest exposure at 100 uM, followed by half-log dilutions, all in 0.5% DMSO. Each test plate contained variouse controls, induction positive controls (1mM phenobarbital), cytotoxicity positive controls ([…] aflatoxin B1), vehicle controls (0.5% DMSO), and total lysis controls (0.5% DMSO). Cell morphology images were taken using an Essen IncuCyte FLR automated microscope, with six 96-well plates imaged in about 24 minutes. Images were captured and exported and JPEG files. Spent culture media was transfered to black-well plates for the LDH assay, and remaining media was sorted at -80 C for later use. Cells were treated with RLT buffer and frozen until shipped for gene expression analysis. Total RNA was isolated from the cell suspension in 75 uL of Buffer RLT (Qiagen, Germantown, MD 20874) by Quintiles/Expression Analysis (Durham, NC) using a custom isolation procedure. Total RNA from each plate well was transferred to a preamplification plate. Fluidigm's 96.96 Dynamic ArrayTM (Fluidigm, Amsterdam, the Netherlands) technology was used for gene expression analyses by quantitative reverse transcription polymerase chain reaction (qRT-PCR, performed by Quintiles/Expression Analysis, Durham, NC)89. Standard TaqManTM Assays (Applied Biosystems/ThermoFisher Scientific, Foster City, CA) were used to assess the expression of 93 genes selected based on their selectivity and sensitivity to important hepatic receptors known to be modulated by environmental chemicals; importance in human hepatocyte functionality; and hepatotoxicity. […]

Question: With `CC(=O)OC/C=C(\C)CCC=C(C)C` as the compound, how does the outcome read?
Answer: inactive

Question: For `CCCCCCCCCCCC(=O)OC`, which outcome is on record?
Answer: inactive

Question: `Cc1nc(-c2ccc3c(c2)CCN(CCC2CCC(NC(=O)/C=C/c4ccc(F)cc4)CC2)CC3)no1` (stereo not given) was tested. Which outcome did it give?
Answer: inactive

Question: Which outcome does the source give for `C=CCOC(=O)c1ccccc1C(=O)OCC=C` here?
Answer: inactive

Question: Which AC50 does the source give for `CNCc1cc(F)ccc1Oc1ccc(Cl)c(Cl)c1` here?
Answer: 83 µM (active)

Question: `Cc1cccc([N+](=O)[O-])c1C` was tested. Which outcome did it give?
Answer: inactive

Question: How did the outcome turn out when `CCCCN(CCCC)CCCC` was run?
Answer: inactive

Question: How did the outcome turn out when `O=C(O)Cc1ccccc1Nc1c(Cl)cccc1Cl` was run?
Answer: inactive

Question: With `COc1ccc(S(=O)(=O)N2C(=O)[C@@](c3ccccc3OC)(N3C[C@H](O)C[C@H]3C(=O)N(C)C)c3cc(Cl)ccc32)c(OC)c1` as the compound, how does the AC50 read?
Answer: 81.1 µM (active)

Question: Which outcome does the source give for `Clc1cc(Cl)c(Cl)cc1Cl` here?
Answer: inactive

Question: How did the outcome turn out when `CCCCCCC(=O)OCC` was run?
Answer: inactive

Question: With `CC(CO)OC(C)CO` (stereo not given) (tested in a mixture with another compound) as the compound, how does the outcome read?
Answer: inactive

Question: For `O=C(OCCCCCOC(=O)c1ccccc1)c1ccccc1`, which outcome is on record?
Answer: inactive

Question: For `COC(=O)c1ccc(O)cc1`, which outcome is on record?
Answer: inactive

Question: For `O=C(N[C@@H](Cc1ccccc1)[C@@H](O)C(=O)N1C[C@@H](O)[C@@H](O)C1)c1cc2cc(Cl)ccc2[nH]1`, which outcome is on record?
Answer: inactive

Question: For `Cc1ccccc1Cl`, which outcome is on record?
Answer: inactive

Question: `C[Si]1(C)O[Si](C)(C)O[Si](C)(C)O[Si](C)(C)O1` was tested. Which outcome did it give?
Answer: inactive

Question: How did the outcome turn out when `CCNc1cccc(C)c1` was run?
Answer: inactive

Question: Which AC50 does the source give for `O=c1[nH]cc(F)c(=O)[nH]1` here?
Answer: 70.9 µM (active)

Question: Which outcome does the source give for `NCCO` here?
Answer: inactive

Question: `Nc1nc(N)c2nc(CNc3ccc(C(=O)N[C@@H](CCC(=O)O)C(=O)O)cc3)cnc2n1` was tested. Which AC50 did it give?
Answer: 0.102 µM (active)

Question: How did the outcome turn out when `CCOC(=O)CCC(=O)OCC` was run?
Answer: inactive

Question: For `CCCCCCCCCCO`, which outcome is on record?
Answer: inactive

Question: `c1cc(-c2ccncc2)ccn1` was tested. Which outcome did it give?
Answer: inactive

Question: How did the outcome turn out when `CC(=O)Oc1ccccc1C(=O)O` was run?
Answer: inactive

Question: `CC(C)c1ccc(C(=O)N=C(N)N)cc1S(C)(=O)=O` was tested. Which AC50 did it give?
Answer: 0.337 µM (active)

Question: With `NS(=O)(=O)c1cc2c(cc1Cl)NCNS2(=O)=O` as the compound, how does the outcome read?
Answer: inactive

Question: For `Cc1c(C(=O)O)c(O)cc2c1C(=O)c1c(O)c([C@@H]3O[C@H](CO)[C@@H](O)[C@H](O)[C@H]3O)c(O)c(O)c1C2=O`, which outcome is on record?
Answer: inactive

Question: `CCOC(=O)C(C)(C)Oc1ccc(Cl)cc1` was tested. Which outcome did it give?
Answer: inactive

Question: Which outcome does the source give for `CCOc1ccc2c(c1)C(C)=CC(C)(C)N2` here?
Answer: inactive

Question: `Cc1nc(C)nc(N2C[C@@H](C)N(c3ccnc([C@@H](C)O)n3)[C@@H](C)C2)n1` was tested. Which outcome did it give?
Answer: inactive

Question: How did the AC50 turn out when `Cc1oc(-c2ccccc2)nc1CCOc1cccc2c1ccn2CCC(=O)O` was run?
Answer: 4.76 µM (active)

Question: `COc1cc(C=O)ccc1O` was tested. Which outcome did it give?
Answer: inactive

Question: How did the outcome turn out when `NCC1(Cc2noc(=O)[nH]2)CCCCC1` was run?
Answer: inactive

Question: With `Cc1ccc(N(C)C)cc1` as the compound, how does the outcome read?
Answer: inactive

Question: With `CC(=O)OCCOCCOCCOC(C)=O` as the compound, how does the outcome read?
Answer: inactive

Question: How did the outcome turn out when `CC1(C)CC(N=C=O)CC(C)(CN=C=O)C1` (stereo not given) was run?
Answer: inactive

Question: How did the outcome turn out when `CCCCc1ccc2c(n1)[C@@H](c1ccc(OC)cc1C[C@H](C)C(=O)O)[C@H](C(=O)O)[C@H]2c1ccc2c(c1)OCO2` was run?
Answer: inactive

Question: How did the outcome turn out when `COc1cc(S(=O)(=O)O)c(C)cc1N=Nc1c(O)ccc2cc(S(=O)(=O)O)ccc12` was run?
Answer: inactive

Question: Which outcome does the source give for `COCCOC[C@H](CC1(C(=O)NC2CCC(C(=O)O)CC2)CCCC1)C(=O)Oc1ccc2c(c1)CCC2` (stereo not given in full) here?
Answer: inactive
